# CHX counter = Cycloheximide Counterscreen for Small Molecule Inhibitors of Shiga Toxin; cell reporter, cycloheximide protein synthesis inhibition counterscreen; max response, %; 300,000 compounds, 12% hits; AID 2314, 2010; in the data active = max response mostly above about 13%, no sharp cut-off; inactive = mostly below about 14%; also: read at 38.3 µM for the half of the compounds with a filed dose; 0% is about no effect
# TbPYK inhibitor = qHTS of Trypanosoma Brucei Inhibitors; TbPYK enzyme, Kinase-Glo Plus ATP luminescence, 45 min; Potency, µM (doses to about 76.8 µM), without a hit: top-dose activity, negative = inhibition, hits mostly inhibitors; pyruvate kinase (Trypanosoma brucei), Q57TT1; 410,000 compounds, 0.12% hits; also: potency is read from the fitted curve at half-maximal effect; % is scaled to controls: 0 for no effect and ±100 for the full control effect; nearly all actives have a fitted effect of over 50% in size
#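 Screened from lowest to highest concentration, compounds were pinned into TbPYK/substrate mixtures, and ADP (130 uM final) was added. Plates sat at room temperature for 45 min prior to Kinase-Glo Plus detection by luminescence.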
# RE007 growth inh = qHTS Assay for Inhibitors of the HIV-1 protein Vpr | Potency, µM (titrated, usually from 92.2 µM), inactives show at the highest dose activity change, negative = less growth, hits mostly inhibitors | 360,000 compounds, 0.21% hits | S. pombe RE007 Vpr strain, BacTiter-Glo ATP luminescence, 24 h; active = well fitted falling curve with a large enough effect; inconclusive = small, poorly fitted or top-dose-only effect; inactive = no such curve, though single readings can be large or run the other way; also: potency is read from the fitted curve at half-maximal effect; % is scaled to controls: 0 for no effect and ±100 for the full control effect; nearly all actives have a fitted effect of over 50% in size
#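 Fission yeast RE007 carrying one integrated HIV-1 vpr copy, seeded at OD 0.01 in PMG+AL medium with 23 nL pinned compound. Grown 24 h at 30 degrees; viability read by BacTiter-Glo luminescence after 5 min.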
# Giardia FBPA inh = qHTS Assay for Inhibitors of Fructose-1,6-bisphosphate Aldolase from Giardia Lamblia; purified Giardia FBPA; A8B2U2; Potency, µM (top dose mostly 59.6 µM), for the others: at the top dose activity, negative = inhibition, actives largely listed as inhibitors; 290,000 compounds, 0.71% hits; AID 2451, 2010; also: potency is read from the fitted curve at half-maximal effect; % is scaled to controls: 0 for no effect and ±100 for the full control effect; nearly all actives have a fitted effect of over 55% in size
# Target sequence (A8B2U2 whole entry, looked up): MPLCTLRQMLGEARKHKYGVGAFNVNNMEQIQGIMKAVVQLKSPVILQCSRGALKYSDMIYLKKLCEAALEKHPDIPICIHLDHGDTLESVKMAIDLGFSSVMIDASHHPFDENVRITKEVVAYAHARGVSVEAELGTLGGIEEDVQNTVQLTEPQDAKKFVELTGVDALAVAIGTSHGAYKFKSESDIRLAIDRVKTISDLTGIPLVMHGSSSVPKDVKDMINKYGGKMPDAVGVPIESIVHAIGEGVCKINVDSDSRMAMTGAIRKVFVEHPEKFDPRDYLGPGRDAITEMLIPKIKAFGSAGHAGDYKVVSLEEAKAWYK
#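 40 nM FBPA preincubated 10 min at RT with compound (up to 57.5 uM final), then substrate plus GAPDH/TPI/NAD/arsenate coupling and diaphorase/resazurin added. Fluorescence read after 20 min at RT, 525/598 nm.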
# LmPK inhibitor = qHTS Assay for Inhibitors of Leishmania Mexicana Pyruvate Kinase (LmPK). Q27686. purified LmPK, Kinase-Glo ATP luminescence, 1 h. Potency, µM (top dose mostly 57.5 µM), inactives show top-dose activity change, negative = inhibition, usual class: inhibitors. 290,000 compounds, 0.37% hits; also: potency is read from the fitted curve at half-maximal effect; % is scaled to controls: 0 for no effect and ±100 for the full control effect
#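 Pyruvate kinase activity monitored as ATP production (luciferase luminescence). Conditions: 0.1 nM enzyme, 0.5 mM PEP, 0.1 mM ADP, 1 h, RT; normalized against uninhibited and no-enzyme wells.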
# Shiga toxin inh = A qHTS for Small Molecule Inhibitors of Shiga Toxin | Vero cells, Shiga toxin protein synthesis inhibition reporter | inhibition, % at 38.7 µM | 290,000 compounds, 9.2% hits; in the data active = inhibition mostly above about 28%, no sharp cut-off; inactive = mostly below about 43%; also: 0% is about no effect
# Numbers without * were called inactive; u = inconclusive; x = not tested or not shown; + = active, no number; [ ] = dose if it differs, or a comment. This excerpt belongs to a sample that is enriched for hits. Unless noted, calls follow the shape of the dose curve; as a rule, active = well fitted curve in the direction sought with a large enough effect; inconclusive = small, poorly fitted or top-dose-only effect, or another doubt; inactive = no such curve, though single readings can be large; an effect the other way counts as inactive or inconclusive.
SMILES,CHX counter,TbPYK inhibitor,RE007 growth inh,Giardia FBPA inh,LmPK inhibitor,Shiga toxin inh
O=C(/C=C/c1ccc(Cl)c(Cl)c1)NCc1ccco1,11,-1%,0%,1%,0%,+
Cc1ccc(-c2noc(-c3ccc(NCC4CCCO4)c([N+](=O)[O-])c3)n2)cc1 (centres undefined),x,1%,x,x,x,x
CCOC(=O)c1c(C)[nH]c(CCC(=O)Nc2c(Cl)cc(OC)cc2OC)c1C,x,-4%,x,x,x,x
COc1cc(/C=N/Nc2nc3ccccc3[nH]2)cc(Br)c1OCC(=O)N(C)C,37*,1%,-17%,-16%,8%,139*
Nc1c(-c2cccc([N+](=O)[O-])c2)nc2ccccn12,112*,0%,6%,-24%,-20%,82*
CCOc1ccc(-c2nnn(CC(=O)c3ccc4c(c3)OCCO4)n2)cc1OCC,34*,1%,3%,-3%,-1%,18
CN(C)S(=O)(=O)N1CCC(Oc2cccc(C(=O)NCCC3=CCCCC3)c2)CC1,24*,-5%,1%,6%,10%,63*
CCc1ccc(CNC(=O)c2ccc3nc(C4CCCCC4)oc3c2)nc1,46*,x,x,x,1%,33*
O=c1cc(CN2CCCCC2)c2c(ccc3ccccc32)o1,x,5%,-22%,x,x,x
Cc1cccc(C)c1NC(=O)c1c(C)nn(-c2ccccc2)c1Cl,-1,-5%,-15%,-4%,2%,-5
COc1ccc(C(C)=O)cc1CSc1ccc2c(c1)OCCO2,15,-2%,4%,-9%,6%,28
CSc1nc(-c2ccccc2)nn1C(=O)c1ccc(Cl)cc1,17*,0%,-1%,5%,1%,14
CC(C)c1ccc(NC(=O)COc2ccc(F)cc2C(=O)c2cnn(-c3ccccc3)c2)cc1,73*,7%,-9%,-2%,-1%,120*
Cc1cccc(C(=O)N/N=C/c2ccccn2)c1,25*,5%,3%,13%,-4%,91*
COc1ccccc1C(=O)COC(=O)/C=C/c1ccccc1,53*,-1%,-18%,x,-8%,100*
CCOc1ccc(OCC(=O)Nc2ccccc2C(F)(F)F)cc1,23*,1%,-4%,0%,-2%,31
Cc1ccc(Cl)cc1NC(=O)CC1Sc2ccccc2NC1=O (centres undefined),x,0%,x,x,x,x
CCCCc1ccc(C(=O)O)nc1,x,-9%,-3%[18.4 µM],16µM*,x,x
CN(CCC#N)C(=O)COC(=O)c1cccnc1Nc1ccccc1F,16*,-11%,-11%,4%,-23%,21
CCCCN1C(C)=CC(=C2C(=O)c3ccccc3C2=O)C=C1C,10,-6%,-8%,-3%,-2%,45
Cc1nonc1NC(=O)c1oc2ccc(F)cc2c1C,-7,1%,11%,x,-18%,-3
Fc1cccc(CSc2ccc(-c3cccs3)nn2)c1,x,-1%,x,x,x,x
COc1ccc(-c2noc(-c3ccc(N4CCN(c5ccccc5OC)CC4)c([N+](=O)[O-])c3)n2)cc1,x,-1%,x,x,x,x
Cc1ccc(-n2[nH]c(C)c(C=Nc3ccc(Br)cn3)c2=O)cc1,1,-1%,-20%,-2%,-19%,3
CCOC(=O)N/N=C/c1ccc(OC)c(O)c1,33*,1%,-21%,16%,-1%,69*
SMILES,CHX counter,TbPYK inhibitor,RE007 growth inh,Giardia FBPA inh,LmPK inhibitor,Shiga toxin inh
Cc1ccccc1CN1CCN(CC(=O)NCc2ccccc2Cl)C1=O,x,-1%,x,x,x,x
COC(=O)/C=C\CCc1coc(/C=C\CNC(=O)OC)n1,x,x,x,-1%[12.9 µM],x,x
Cc1ccc(N=Cc2sc(O)c3ccccc23)c(C)c1,34*,-10%,-15%,0%,-7%,80*
COc1ccc(OC)c(-c2cc(C(=O)N3CCOCC3)no2)c1,14*,-6%,-2%,-4%,-7%,17
CC(=O)c1cccc(-n2c(CCC(=O)O)ccc2-c2ccccc2)c1,40*,-17%,-16%,10%,-2%,75*
Cc1cc(C)nc(/N=C(\N)Nc2ccccc2-c2ccccc2)n1,-2,2%,-9%,u,3%,-15
CSCCC(=O)N1CCC(n2nccc2NC(=O)CCCc2ccccc2)CC1,17*,10%,-9%,x,-1%,21
COc1cccc(/C=N/NC(=O)CNC(=O)C(c2ccccc2)c2ccccc2)c1O,38*,-2%,-3%,-13%,0%,71*
COc1ccc(C2CC(=O)N3CN(c4ccc(C)c(Cl)c4)CSC3=C2C#N)cc1 (centres undefined),6,3.2µM*,0%,u,-14%,3
O=S(=O)(c1ccc2ccccc2c1)n1cccn1,1,2%,6%,x,-1%,-8
COc1ccc(CCNC(=O)c2nnn(-c3ccc4c(c3)OCCO4)c2N)cc1OC,70*,-5%,9%,-27%,7%,151*
Cc1[nH]n(-c2ccc(Cl)cc2)c(=O)c1/C=N/c1nnc(-c2ccccc2)s1,3,-15%,u,13%,u,-4
O=c1c2[nH]c3ccccc3c2ncn1C1CCCCC1,26*,0%,21%,1%,-3%,47
O=[N+]([O-])c1cnc2nc(-c3ccncc3)nn2c1O,-3,-11%,u,-1%,13µM*,-23
C=CCn1c(SCC(=O)N2CCN(c3ccccc3)CC2)nc2c([nH]c3ccccc32)c1=O,-1,1%,2%,x,-3%,6
CC(=O)Nc1cccc(C(=O)OCC(=O)NC(=O)Cc2ccccc2)c1,x,-8%,5%,x,x,x
Cc1cc(C)c2nc(NNC(=O)c3cc(=O)c4ccccc4o3)sc2c1,19*,u,-8%,-5%,5%,28
COc1ccc(Cn2c(=O)c3oc4ccccc4c3n(Cc3ccccc3)c2=O)cc1,x,-5%,x,x,x,x
Cc1cccc(NC(=O)/C(C#N)=C/c2ccccc2O)n1,40*,4%,-4%,3%,-7%,78*
O=C(NCCc1ccc(Cl)cc1)c1ccc2c(c1)OCO2,43*,1%,13%,19%,-3%,83*
CCN(C(=O)COC(=O)c1cccnc1Nc1ccccc1F)C1CCS(=O)(=O)C1 (centres undefined),62*,-2%,-3%,21%,u,54*
CSc1nn(Cc2ccc(F)cc2)c(N)c1S(=O)(=O)c1ccc(Cl)cc1,x,-4%,x,x,x,x
O=C(CNc1cccc(S(=O)(=O)N2CCCCC2)c1)Nc1cccc(F)c1,x,-1%,5%,x,x,x
Cc1ccc(/C=C/C(=O)N2CCN(S(=O)(=O)c3c(C)c(C)cc(C)c3C)CC2)o1,-3,u,11%,0%,1%,-8
Cc1ccc(C(=O)CC(=O)c2ccccc2)cc1,48*,0%,-14%,-23%,-2%,66*
Cc1ccc(C(=O)N/N=C/c2cc(Br)ccc2O)cn1,16*,0%,7%,-10%,13%,x
Nc1c(C(=O)Nc2cccc(F)c2)nnn1-c1ccc2c(c1)OCCO2,20*,-12%,0%,7%,-3%,70*
O=C(OCC(=O)c1ccc[nH]1)c1ccc(F)c(S(=O)(=O)N2CCOCC2)c1,x,1%,8%,x,x,x

# Screening data (PubChem)
